Test results as given in PubChem BioAssay (NCI).
Values joined by “and” are separate entries in the source; they are usually repeats but may differ in a detail not shown here. Identical values can stand only once. The panel holds about 79,000 compounds, 15% with a hit somewhere; the sample as a whole holds those more often. Rule as the data show it: active = growth inhibition above about 70%; inactive = the rest.

Assays:
[1] = NCI Yeast Anticancer Drug Screen. Data for the rad50 strain (AID 155);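 also: 0% = growth of vehicle-only cultures of the same strain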; settings: S. cerevisiae rad50 strain growth inhibition, hits give high values; at 50.0 µM unless noted
Procedure, shortened: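 A DNA repair-deficient yeast mutant serves as the test organism; compound-induced growth inhibition is calculated against vehicle-treated cells.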

[2] = NCI Yeast Anticancer Drug Screen. Data for the mec2-1 strain (AID 157); settings: S. cerevisiae mec2-1 strain, hits give high values; at 50.0 µM unless noted
Procedure, shortened: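 Compounds were applied to mec2-1 yeast cells. Their growth was then compared with that of vehicle-treated cultures to give growth inhibition.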

[3] = NCI Yeast Anticancer Drug Screen. Data for the sgs1 mgt1 strain (AID 161);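 also: 0% = growth of cultures given vehicle only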; settings: S. cerevisiae sgs1 mgt1 strain, hits give high values; at 50.0 µM unless noted
Procedure, shortened: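 Percent growth inhibition was derived by comparing compound-exposed mutant yeast with vehicle-exposed cultures. The strain carries alterations in DNA damage repair.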

[4] = NCI Yeast Anticancer Drug Screen. Data for the cln2 rad14 strain (AID 165);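 also: 0% = growth equal to vehicle treated cultures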; settings: S. cerevisiae cln2 rad14 strain, hits give high values; at 50.0 µM unless noted
Procedure, shortened: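 Strain: cln2 rad14 yeast, altered in cell cycle control and DNA damage repair. Read-out: growth inhibition vs vehicle.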

[5] = NCI Yeast Anticancer Drug Screen. Data for the bub3 strain (AID 167); settings: S. cerevisiae bub3 mutant strain, hits give high values; at 50.0 µM unless noted
Procedure, shortened: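 Inhibition values come from growth of compound-treated mutant yeast normalised to vehicle-treated controls.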

[6] = NCI Yeast Anticancer Drug Screen. Data for the mlh1 rad18 strain (AID 175); settings: S. cerevisiae mlh1 rad18 strain growth inhibition, hits give high values; at 50.0 µM unless noted
Procedure, shortened: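 A repair-deficient yeast strain is exposed to test compound, and growth is scored relative to vehicle-treated controls.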

Measured: growth inhibition

Cc1ccc(S(=O)(=O)NNC(=O)CCn2[nH]c(=O)c(Cl)c(Cl)c2=O)cc1
inactive: [1] -16.9% | [2] -9.65% | [3] -8.1% | [4] -38.1% | [5] -0.3% | [6] -12.1%

CC(O)C(C(=O)O)N(CC1(O)OCC(O)C(O)C1O)N=O (stereo unspecified)
inactive: [1] -4.5% | [2] -13.9% | [3] 11.3% | [4] 1.2% | [5] -2.65% | [6] -7.45%

CC(Sc1nc(N)nc2nc[nH]c12)C(=O)O (stereo unspecified)
inactive: [1] -15.2% | [2] -3.55% | [3] -11.3% | [4] -23.6% | [5] 4.15% | [6] 11%

Cc1[nH]n(C(N)=S)c(=O)c1N=Nc1ccc([N+](=O)[O-])cc1Cl
inactive: [1] 57.8% | [2] 6% | [3] 66.2% | [4] -46.5% | [5] 1.5% | [6] 53.2%

CC(=O)N1C(=O)CC23c4cccc([N+](=O)[O-])c4C(=O)N2CCCN13 (stereo unspecified)
inactive: [1] 8.8% | [2] 0.35% | [3] 0.9% | [4] 10.6% | [5] -21.8% | [6] 17.4%

CC(=O)[CH-]C(=O)c1ccccc1.CC(=O)[CH-]C(=O)c1ccccc1.CC(C)CCCC(C)[C@H]1CCC2[C@@H]3CCC4C[C@@H]([O-])CC[C@]4(C)C3CC[C@@]21C.CC(C)CCCC(C)[C@H]1CCC2[C@@H]3CCC4C[C@@H]([O-])CC[C@]4(C)C3CC[C@@]21C.Cl.[Ti+4] (stereo partly specified)
inactive: [1] 14.4% | [2] 1.25% | [3] 21.4% | [4] -12.1% | [5] 25.6% | [6] -0.95%

CC(Oc1c(Cl)cc(Cl)cc1Cl)C(=O)O (stereo unspecified)
inactive: [1] -13.7% | [2] -51.8% | [3] -8.6% | [4] 12.8% | [5] -34.9% | [6] -15.8%

O=C1NC(N2CCOCC2)=N/C1=C\c1cccs1
inactive: [1] -8.45% | [2] 5.05% | [3] 13.2% | [4] 32.3% | [5] 1.05% | [6] -34%

O=C(CCC(=O)Nc1ccc(Cl)c(Cl)c1)Cc1nc2ccccc2o1
inactive: [1] -8.25% | [2] -24.4% | [3] -11.2% | [4] 18.6% | [5] -13.7% | [6] 1.1%

CCOc1cc(OCC)c2c(c1)C(=O)OC2=O
inactive: [1] 4.15% | [2] -3.8% | [3] 10% | [4] 4.05% | [5] -34.4% | [6] -10.2%

CCC(=O)OC(C)COc1ccccc1 (stereo unspecified)
inactive: [1] -6.2% | [2] 3.25% | [3] -3.9% | [4] -43.5% | [5] -5.8% | [6] -10.4%

NCCNCCNCCN
inactive: [1] -12.4% and -8.1% | [2] -7.65% and -20.7% | [3] 3.1% | [4] -28.9% | [5] -5.35% | [6] -19.4% and 29.1%

CCOC(=O)CC(=O)CC(=O)OCC
inactive: [1] 36% | [2] 2.6% | [3] -6.95% | [4] 6.1% | [5] 23% | [6] 7%

C=C(NC(=O)C(c1ccccc1)c1ccccc1)C(=O)O
inactive: [1] 21.6% | [2] 11.7% | [3] -1.15% | [4] -25.1% | [5] -1.9% | [6] 17.4%

Cc1ccc(S(=O)(=O)NC(CCC(=O)N2CCOCC2)C(=O)O)cc1 (stereo unspecified)
inactive: [1] -18.1% | [2] -4% | [3] 7.15% | [4] -57.9% | [5] 24.8% | [6] 8.6%

Cn1cnc2[nH]c(=O)[nH]c(=O)c21
inactive: [1] 3.9% | [2] 12.9% | [3] -8.95% | [4] 1.95% | [5] 8.85% | [6] -0.75%

CC(=O)OC(C)(C)C#CC(C)(C)OC(C)=O
inactive: [1] -9.95% | [2] -24.4% | [3] -15.4% | [4] 3% | [5] -11.7% | [6] -19.3%

C=CCCn1nc(-c2ccccc2)oc1=O
inactive: [1] -8.35% | [2] -28.5% | [3] -19.2% | [4] -2.75% | [5] -26.9% | [6] 6.1%

CCCCCCC1(C)NC(=O)NC1=O (stereo unspecified)
inactive: [1] -20.2% | [2] -11.8% | [3] -2.15% | [4] -77.1% | [5] 6.3% | [6] -8.3%

Clc1ccc(N=Nc2nc3ccccc3nc2N=Nc2ccc(Cl)cc2Cl)c(Cl)c1
inactive: [1] -32.5% | [2] -4.6% | [3] -13.2% | [4] 3.25% | [5] -5.75% | [6] 0.55%

CCCSc1nc(C(=O)O)cc(=O)[nH]1
inactive: [1] -8.9% | [2] -13.8% | [3] -4.8% | [4] -44.2% | [5] -5.1% | [6] -8.15%
